# This is one part of a sample in which the strongest signals are shown more often than they occur.
# Tests used:
# Test in all cases: glycan array binding signal (z-score within array); higher = stronger binding
# Settings in all cases: glycan notation: IUPAC condensed, linker removed
# [1] = molecular target: Fuc(a1-3)[Gal(b1-4)]GlcNAc(b1-2)Man(a1-3)[Fuc(a1-3)[Gal(b1-4)]GlcNAc(b1-2)Man(a1-6)]Man(b1-4)GlcNAc(b1-4)GlcNAc
# How it was run: (§1)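 From the Consortium for Functional Glycomics database, 3228 arrays were curated, keeping only those whose protein sequence was available. Binding is given as a within-array Z-score averaged across arrays sharing a protein sequence and across linkers. Negative Z-scores can be read as non-binding.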
# [2] = molecular target: Fuc(a1-3)[Gal(b1-4)]GlcNAc(b1-3)Gal(b1-3)[Fuc(a1-4)]GlcNAc
# How it was run: as §1
# [3] = molecular target: Fuc(a1-3)[Gal3S(b1-4)]Glc
# How it was run: as §1
# [4] = molecular target: Fuc(a1-3)[GalNAc(b1-4)]GlcNAc
# How it was run: as §1
# [5] = molecular target: Gal(a1-3)Gal(b1-3)GlcNAc(b1-6)GalNAc
# How it was run: as §1
# Gal(a1-3)Gal(b1-4)GlcNAc = molecular target: Gal(a1-3)Gal(b1-4)GlcNAc
# How it was run: as §1
# [6] = molecular target: Gal(a1-3)Gal(b1-4)GlcNAc(b1-3)GalNAc
# How it was run: as §1
# [7] = molecular target: Gal(a1-3)Gal(b1-4)[Fuc(a1-3)]GlcNAc
# How it was run: as §1
# [8] = molecular target: Gal(b1-3)GlcNAc(b1-3)Gal(b1-3)GlcNAc
# How it was run: as §1
# [9] = molecular target: Gal(b1-3)GlcNAc(b1-3)Gal(b1-4)GlcNAc
# How it was run: as §1
# [10] = molecular target: Gal(b1-3)GlcNAc(b1-3)Gal(b1-4)[Fuc(a1-3)]GlcNAc
# How it was run: as §1
# Gal(b1-4)Glc6S = molecular target: Gal(b1-4)Glc6S
# How it was run: as §1
# [11] = molecular target: Gal(b1-4)GlcNAc(a1-6)Gal(b1-4)GlcNAc
# How it was run: as §1
# [12] = molecular target: Gal(b1-4)GlcNAc(b1-2)Man(a1-3)Man(b1-4)GlcNAc(b1-4)GlcNAc
# How it was run: as §1
# [13] = molecular target: Gal(b1-4)GlcNAc(b1-2)Man(a1-3)[GlcNAc(b1-4)][Gal(b1-4)GlcNAc(b1-2)Man(a1-6)]Man(b1-4)GlcNAc(b1-4)GlcNAc
# How it was run: as §1
# [14] = molecular target: Gal(b1-4)GlcNAc(b1-2)Man(a1-6)[GlcNAc(b1-2)Man(a1-3)]Man(b1-4)GlcNAc(b1-4)GlcNAc
# How it was run: as §1
# [15] = molecular target: Gal(b1-4)GlcNAc(b1-3)Gal(b1-4)GlcNAc(b1-3)Gal(b1-4)GlcNAc(b1-2)Man(a1-3)[Gal(b1-4)GlcNAc(b1-3)Gal(b1-4)GlcNAc(b1-3)Gal(b1-4)GlcNAc(b1-2)Man(a1-6)]Man(b1-4)GlcNAc(b1-4)GlcNAc
# How it was run: as §1
# [16] = molecular target: Gal(b1-4)GlcNAc(b1-3)Gal(b1-4)GlcNAc(b1-3)Gal(b1-4)GlcNAc(b1-2)Man(a1-3)[Gal(b1-4)GlcNAc(b1-3)Gal(b1-4)GlcNAc(b1-3)Gal(b1-4)GlcNAc(b1-2)Man(a1-6)]Man(b1-4)GlcNAc(b1-4)[Fuc(a1-6)]GlcNAc
# How it was run: as §1
# [17] = molecular target: Gal(b1-4)GlcNAc(b1-3)Gal(b1-4)GlcNAc(b1-3)Gal(b1-4)GlcNAc(b1-2)[Gal(b1-4)GlcNAc(b1-3)Gal(b1-4)GlcNAc(b1-3)Gal(b1-4)GlcNAc(b1-6)]Man(a1-6)[Gal(b1-4)GlcNAc(b1-3)Gal(b1-4)GlcNAc(b1-3)Gal(b1-4)GlcNAc(b1-2)Man(a1-3)]Man(b1-4)GlcNAc(b1-4)[Fuc(a1-6)]GlcNAc
# How it was run: as §1
# [18] = molecular target: Gal(b1-4)GlcNAc(b1-3)Gal(b1-4)GlcNAc(b1-3)Gal(b1-4)GlcNAc(b1-3)Gal(b1-4)GlcNAc(b1-2)Man(a1-3)[Gal(b1-4)GlcNAc(b1-3)Gal(b1-4)GlcNAc(b1-3)Gal(b1-4)GlcNAc(b1-3)Gal(b1-4)GlcNAc(b1-2)Man(a1-6)]Man(b1-4)GlcNAc(b1-4)[Fuc(a1-6)]GlcNAc
# How it was run: as §1
# [19] = molecular target: Gal(b1-4)GlcNAc(b1-3)Gal(b1-4)GlcNAc(b1-3)Gal(b1-4)GlcNAc(b1-3)Gal(b1-4)GlcNAc(b1-3)Gal(b1-4)GlcNAc(b1-2)Man(a1-3)[Gal(b1-4)GlcNAc(b1-3)Gal(b1-4)GlcNAc(b1-3)Gal(b1-4)GlcNAc(b1-3)Gal(b1-4)GlcNAc(b1-3)Gal(b1-4)GlcNAc(b1-2)Man(a1-6)]Man(b1-4)GlcNAc(b1-4)GlcNAc
# How it was run: as §1
# [20] = molecular target: Gal(b1-4)GlcNAc(b1-3)Gal(b1-4)GlcNAc(b1-3)Gal(b1-4)GlcNAc(b1-3)Gal(b1-4)GlcNAc(b1-3)Gal(b1-4)GlcNAc(b1-2)[Gal(b1-4)GlcNAc(b1-3)Gal(b1-4)GlcNAc(b1-3)Gal(b1-4)GlcNAc(b1-3)Gal(b1-4)GlcNAc(b1-3)Gal(b1-4)GlcNAc(b1-6)]Man(a1-6)[Gal(b1-4)GlcNAc(b1-3)Gal(b1-4)GlcNAc(b1-3)Gal(b1-4)GlcNAc(b1-3)Gal(b1-4)GlcNAc(b1-3)Gal(b1-4)GlcNAc(b1-2)Man(a1-3)]Man(b1-4)GlcNAc(b1-4)[Fuc(a1-6)]GlcNAc
# How it was run: as §1
binder,measurement,setting,value
"CC1G-10077 (Coprinopsis cinerea), A8NDT7 (protein) MALNEGVYWIRNSRFTNKVLDLDAANVAKGTSILDFNEHGTFNENHNQLWIVERFQSRDTYLIRSVHSNLVLDLSQGLSANGTPILCWTQHGGTNQQWRIEWVKDDNKTPLYRIVSVATGTAISHNEDDSSAYTVAWSVDDGPKQLWSFDPFVTPLLYRLRVKSTSRVLDLAAASADNGTLALAWEQHTAITKRNQLWWLPYRSGAEEYTIQCLETSTVADLSGGNSGNGTPIYGWQSHGGRNQQWKFEPTSDSGDYYHIKNVEGGSVMDAYMNDSQKRVGGWSNNGGDNQKWLLDPLPSPGPGWVLIQNGGTGKFLCSTPSGDIGTADGPETVYDYSVQWRFIQREYTGVYHVVNRATGAYLRQIGTSMPSIGLAEENDDELKDWWMLETYDNSEIGLASIISRWTGNVLDHYGGVSVQALDNNTENSYRSWAIIPARDWLTSFSLVNGQGGLCLAAQYAREETRLSTTANVNDFHAQWVFRKPSGSSGYTIQNKYNNHYVGGTSARWELVVCCNKYFGIRNTSTQKYLAIEDGQVTFQDQDMTDRKQCWELCSGRATDTSGNDYDLIYMDDDLLEVMIPWVGDKQGDLKHYIEKRATKKPPKDKGGWQLPAAGLIKKPKFNDIRQLLQELIEQWEWDVVNEEREQIQTLVSIDEAEARRLLGRRPHPDIVAAYQRSRSSTLFRIDRQGYFNIAGDRYVNIQGQYGDDSYFHIALPVGVRFGREQIRRFLRDSLDRSTSVTITPTTCKPPSGGPDYNRDPDSDGDNSWIKWTIAVVGTSAIKHSEL",glycan array binding signal (z-score),[1],-0.467
same,glycan array binding signal (z-score),[2],-0.51
same,glycan array binding signal (z-score),[3],-0.424
same,glycan array binding signal (z-score),[4],-0.4
same,glycan array binding signal (z-score),[5],1.19
same,glycan array binding signal (z-score),Gal(a1-3)Gal(b1-4)GlcNAc,0.177
same,glycan array binding signal (z-score),[6],-0.3
same,glycan array binding signal (z-score),[7],0.744
same,glycan array binding signal (z-score),[8],0.08
same,glycan array binding signal (z-score),[9],0.142
same,glycan array binding signal (z-score),[10],0.199
same,glycan array binding signal (z-score),Gal(b1-4)Glc6S,-0.024
same,glycan array binding signal (z-score),[11],3.26
same,glycan array binding signal (z-score),[12],1.15
same,glycan array binding signal (z-score),[13],0.424
same,glycan array binding signal (z-score),[14],3.12
same,glycan array binding signal (z-score),[15],2.19
same,glycan array binding signal (z-score),[16],3.5
same,glycan array binding signal (z-score),[17],3.22
same,glycan array binding signal (z-score),[18],3.19
same,glycan array binding signal (z-score),[19],3.72
same,glycan array binding signal (z-score),[20],3.25
